# In the supplement of paper PMC4894684:
# Structures can show the parent of a compound that is named as a salt. ± gives the standard deviation of the averaged measurements. Among all 1,000 compounds or so, about 15 (2%) showed an effect of 50% or more. What follows is part of a selection rich in strong results, with near analogues and random picks from the rest.
# Tested on: HFF
# Experiment: uninfected host cell viability relative to vehicle control; higher = less host cell toxicity
# Conditions: 5 µM; 72 h; oxygen 21 %
row,Compound,uninfected host cell viability [%]
1,OC(CN1CCC(Cc2ccc(F)cc2)CC1)c1ccc(Cl)cc1 (configuration not stated) [Eliprodil],88.9 ± 1.1
2,CCN(CC)CCOc1ccc(Cc2ccccc2)cc1 [DPPE fumarate],86.65 ± 0.8
3,OC1CCC(Nc2nc(-c3ccccc3)nc3[nH]ccc23)CC1 (configuration not stated),85.37 ± 0.31
4,COc1ccc(-c2nc(C(=O)N3CCN(C)CC3)sc2-c2ccc(OC)cc2)cc1,81.4 ± 4.7
5,Cc1c(C(=O)NN2CCOCC2)nn(-c2ccc(Cl)cc2Cl)c1-c1ccc(I)cc1,90.8 ± 2.4
6,COc1cc2c(Nc3ccc(NC(=O)c4ccccc4)cc3)ncnc2cc1OCCCN1CCOCC1,64.74 ± 0.56
7,O=C(NCCCN1CCCCCC1)C(c1ccccc1)C1CCCCC1 (configuration not stated),88.8 ± 4.6
8,CCc1c2c(nc3ccc(O)cc13)-c1cc3c(c(=O)n1C2)COC(=O)[C@]3(O)CC,77.3 ± 8.2
9,CCC(=O)OCN1C(=O)C=CC1=O,90.82 ± 0.35
10,Cc1cc(NC(=O)Nc2ccc(N(C)C)cc2)c2cc(F)cc(F)c2n1,85.86 ± 0.3
11,CCn1c(=O)[nH]c2ccccc21,95.8 ± 5.6
12,O=c1[nH]ccc2c(S(=O)(=O)N3CCCNCC3)cccc12 [HA 1100 hydrochloride],90 ± 3.1
13,N#Cc1ccccc1OCC(O)CNCCNC(=O)Nc1ccccc1 (configuration not stated),86.9 ± 1.3
14,CN(Cc1ccccc1)C(=O)[C@H](Cc1ccc2ccccc2c1)NC(=O)[C@@H]1C[C@@H](O)CN1C(=O)c1cn(C)c2ccccc12,83.97 ± 0.68
15,CC(Oc1ccc(O)cc1)(P(=O)(O)O)P(=O)(O)O,95.3 ± 1.8
16,CC1(CN2CCC(n3c(=O)[nH]c4ccccc43)CC2)OCc2ccccc2-n2cccc21 (configuration not stated),94.4 ± 2
17,Cc1ccccc1C(=O)c1ccc(Nc2ccc(Br)cc2N)cc1Cl,84 ± 2.2
18,c1cc2c3c(c1)c1c(n3CCNC2)CCCC1 [WAY 629 hydrochloride],89.6 ± 5.6
19,O=C(O)CC/C=C\C[C@H]1CO[C@@H](c2ccccc2Cl)O[C@H]1c1ccccc1O,98.6 ± 1.1

row,Compound,uninfected host cell viability [%]
1,CC(C)n1nnc2cc(C(=O)O)ccc21,100 ± 2.3
2,Cc1cc(C)cc(C(=O)N(C)[C@H](Cc2ccc(-c3ccccc3)cc2)C(=O)N[C@@H](Cc2c[nH]c3ccccc23)C(=O)O)c1,83.95 ± 0.62
3,NC(=O)CCCCn1ccc(NC(N)=NCC(F)(F)F)n1,85.9 ± 2.3
4,O=C1NN(C(=O)Nc2ccc(Br)cc2)[C@@H](c2ccccc2)[C@@H]1c1ccccc1,91.67 ± 0.67
5,NCCNC(=O)c1ccc(Cl)cn1 [Lazabemide hydrochloride],94.7 ± 1.2
6,NC(=O)N/N=C/c1ccc(Oc2ccc(F)cc2)cc1,87.6 ± 3.6
7,COc1ccc(-c2nc(-c3ccc(-c4cccc(Cl)c4)o3)[nH]c2-c2ccc(OC)cc2)cc1 [Neurodazine],80.3 ± 5.1
8,CCCCCCCCCCCCCCCC(=O)C(F)(F)F,91.66 ± 0.55
9,CN(C)CCCn1cc(C2=C(c3c[nH]c4ccccc34)C(=O)NC2=O)c2ccccc21,62.3 ± 1.5
10,COc1ccc(-n2[nH]c3c4c(ncc3c2=O)CCCCC4)cc1,92.03 ± 0.15
11,"Cc1ccccc1N1CCN(S(=O)(=O)C[C@]23CC[C@H](C[C@@H]2NC(=O)[C@@H](N)CCS(C)(=O)=O)C3(C)C)CC1 [L-368,899 hydrochloride]",87.07 ± 0.83
12,CCCCN1CCC(CCC(=O)c2cc(Cl)c(N)cc2OC)CC1,85.2 ± 6.5
13,COC(=O)C1=C(C)NC(C)=C(C(=O)OC(C)C)C1c1cccc2nonc12 (configuration not stated) [Isradipine],104 ± 7.9
14,CC(C)c1ccccc1S(=O)(=O)c1cc(N)c2ncccc2c1[N+](=O)[O-],73.2 ± 0.84
15,O=C(c1ccc(F)cc1)C1CCN(CCn2c(=S)[nH]c3ccccc3c2=O)CC1 [Altanserin hydrochloride],83.2 ± 2.8
16,O=C1NC(=O)c2cc(Nc3ccccc3)c(Nc3ccccc3)cc21,93.23 ± 0.27
17,O=C(/C=C/c1ccccc1)NC(NC(=S)Nc1cccc2cccnc12)C(Cl)(Cl)Cl (configuration not stated) [Salubrinal],84.55 ± 0.26
18,c1ccc(N2CCN(CCCOc3ccc4c(c3)OCO4)CC2)cc1 [BP 554 maleate],90.9 ± 6.9
19,O=C(Nc1ccccc1)N[C@@H]1C[C@@H](C(=O)O)Nc2cc(Cl)cc(Cl)c21,87.6 ± 1.1

row,Compound,uninfected host cell viability [%]
1,O=C1c2ccccc2S(=O)(=O)N1CCCCN1CCN(c2ncccn2)CC1 [Ipsapirone],87.04 ± 0.35
2,NC(=O)N1c2ccccc2CC(O)c2ccccc21 (configuration not stated) [Licarbazepine],86.1 ± 1.1
3,CCCn1c(=O)[nH]c2nc(-c3ccc(S(=O)(=O)O)cc3)[nH]c2c1=O,86.34 ± 0.58
4,CCOc1ccc(Nc2nc(-c3c(C)nc4ccccn34)cs2)cc1,73.8 ± 2.5
5,N[C@@H](CSS(=O)(=O)O)C(=O)O [S-Sulfo-L-cysteine sodium salt],99.5 ± 1.1
6,CC1Nc2ccc(Cl)cc2S(=O)(=O)N1 (configuration not stated),95.27 ± 0.86
7,CNC(=O)[C@H]1O[C@@H](n2cnc3c(NCc4cccc(I)c4)ncnc32)[C@H](O)[C@@H]1O,80.94 ± 0.44
8,CCCCC[C@H](O)/C=C/[C@H]1[C@H](O)CC(=O)[C@@H]1CCCCCCC(=O)O [Alprostadil],91.7 ± 4.5
9,CCOC(=O)c1ccc(OC(=O)CCCCCNC(=N)N)cc1 [Gabexate mesylate],89.8 ± 11
10,O=c1oc(-c2ccc(C(F)(F)F)cc2)nn1Cc1cc(Cl)ccc1O,95.1 ± 1
11,O=C(O)COc1cccc(-c2ocnc2-c2nc(-c3ccccc3)c(-c3ccccc3)o2)c1,105 ± 3.5
12,CN(CC[C@@H](Oc1ccc(-c2ccccc2)cc1)c1ccc(F)cc1)CC(=O)O [ALX 5407 hydrochloride],89.7 ± 7.4
13,c1ccc2oc(C3=NCCN3)cc2c1 [2-BFI hydrochloride],84.5 ± 0.93
14,N[C@@H](Cc1cc(CP(=O)(O)O)cc(-c2ccccc2Cl)c1)C(=O)O,88.9 ± 6
15,CN1CCC(Nc2ncc3ncnc(Nc4ccc(F)c(Cl)c4)c3n2)CC1 [BIBX 1382 dihydrochloride],80.7 ± 2.1
16,OC(c1ccccc1)C1CCN(CCc2ccccc2)CC1 (configuration not stated),101 ± 7.3
17,CN(CCOc1ccc(-c2ccc3c(c2)OCO3)cc1C(C)(C)C)CC(=O)O,89.62 ± 0.17
18,CC(C)c1onc(-c2c(Cl)cccc2Cl)c1COc1ccc(/C=C/c2cccc(C(=O)O)c2)c(Cl)c1,96.2 ± 2.9
19,COc1cc(CNC(=O)CCCC/C=C/C(C)C)ccc1O [(E)-Capsaicin],88.13 ± 0.59
